Several values for one entry are separate records, joined by “and”; a condition that tells them apart may be missing. Equal entries are not always repeated. Where a structure was tested more than once in an assay, its records may differ in their call. Activity calls are given as the source filed them. Rule for the calls: active = hit-call score of the fitted dose curve at least 0.9, where 1 is the maximum; inactive = score below 0.9.
These molecules were tested on Vascular cell adhesion molecule 1 (VCAM1), VCAM1 (gene 7412) (assay: BSK_MyoF_VCAM1: BioMAP Diversity Plus: MyoF Assay for Vascular cell adhesion molecule 1 (VCAM1) Biomarker Activity (AID 2284231)). Settings: primary human lung fibroblasts.
Method: BSK_MyoF is a cell-based, multiplexed-readout assay that uses lung fibroblasts, […], with measurements taken at 24 hours after chemical dosing in a microplate: 96-well plate.BSK_MyoF_VCAM1 is an assay component measured in the BSK_MyoF assay. It measures VCAM-1 antibody related to regulation of gene expression using ELISA technology.Data from the assay component BSK_MyoF_VCAM1 was analyzed at the endpoint, BSK_MyoF_VCAM1, in the positive analysis fitting direction relative to DMSO as the negative control and baseline of activity. Using a type of binding reporter, gain or loss-of-signal activity can be used to understand protein changes. To generalize the intended target to other relatable targets, this assay endpoint is annotated to the 'cell adhesion molecules' intended target family, where the subfamily is 'Immunoglobulin CAM'.
The levels of cell surface (or secreted, indicated by the prefix "s") biomarker endpoints were measured by ELISA. Overt cytotoxicity to cells in confluent adherent cultures (all systems other than the BT system) was assessed by measuring total protein levels using sulforhodamine B (SRB) staining in parallel cultures at the time of biomarker measurements, indicated as SRB endpoints. For proliferation assays for adherent cell types, individual cell types are cultured at sub-confluence and relative cell numbers quantified by SRB staining at time points optimized for each system (48 h: 3C and CASM3C systems; 72 h: BT and HDF3CGF systems; 96 h: SAg system). SRB was performed by staining cells with 0.1% SRB after fixation with 10% TCA and reading wells at 560 nm.Viability and proliferation of PBMC (T cells) was quantified by Alamar Blue reduction for the SAg and BT systems. For PBMC viability (referred to as PBMC Cytotoxicity within the assay endpoint names), cells were plated (75,000/well in a 96-well plate) and then chemical samples added for 1 h before addition of activators, SEB and TSST-1 (20 ng/mL final concentration each). Cells were incubated for 90 h. Then, Alamar Blue (20 uL/well) (Invitrogen, Cat DAL1100) was added for 6 h, and the plates were read with a fluorescence microplate reader at 546/580 nm (excitation/emission). For PBMC proliferation, cells were plated and activated as above but incubated for only 16 h prior to addition of Alamar Blue. Plates were read after 6 h.

| SMILES | outcome | AC50 |
| --- | --- | --- |
| O=C(O)C(F)(OC(F)(F)C(F)(OC(F)(F)C(F)(F)C(F)(F)F)C(F)(F)F)C(F)(F)F (stereo not given) | inactive | – |
| FC(F)(F)C(F)(F)C(F)(F)C(F)(F)C(F)(F)C(F)(F)C(F)(F)I | – | 4.15 µM (active) and 4.24 µM (active) |
| O=C(O)C(F)(F)C(F)(F)F | inactive | – |
| O=C(CC(=O)C(F)(F)C(F)(F)F)C(F)(F)F | inactive | – |
| CCN(CC)c1ccc2c(C)cc(=O)oc2c1 | inactive | – |
| FC(F)(F)C(F)(F)C(F)(F)C(F)(F)CCI | inactive | – |
| FC(F)(F)C(F)(F)C(F)(F)C(F)(F)C(F)(F)C(F)(F)CC1CO1 (stereo not given) | inactive | – |
| CC(CCl)OP(=O)(OC(C)CCl)OC(C)CCl (stereo not given) | inactive | – |
| O=C(O)C(F)(F)C(F)(F)C(F)F | inactive | – |
| O=C(O)C(F)(F)C(F)(F)C(F)(F)C(F)(F)C(F)(F)C(F)(F)C(F)(F)C(F)(F)C(F)(F)C(F)(F)C(F)(F)C(F)(F)F | inactive | – |
| CCCCNc1ccccc1 | inactive | – |
| O=C(O)C(F)(OC(F)(F)C(F)(OC(F)(F)C(F)(OC(F)(F)C(F)(F)C(F)(F)F)C(F)(F)F)C(F)(F)F)C(F)(F)F (stereo not given) | inactive | – |
| O=C(Cl)C(F)(F)C(F)(F)C(F)(F)C(F)(F)C(F)(F)C(F)(F)C(F)(F)C(F)(F)F | – | 27.2 µM (active) and 45.4 µM (active) and 44.1 µM (active) |
| C=C(C)C(=O)OCCC(F)(F)C(F)(F)C(F)(F)C(F)(F)C(F)(C(F)(F)F)C(F)(F)F | inactive | – |
| CCO[Si](CCC(F)(F)C(F)(F)C(F)(F)C(F)(F)C(F)(F)C(F)(F)F)(OCC)OCC | inactive | – |
| Nc1ccc([N+](=O)[O-])cc1O | inactive | – |
| C=CC(F)(F)C(F)(F)C(F)(F)C(F)(F)C(F)(F)C(F)(F)C(F)(F)C(F)(F)F | inactive | – |
| CC(C)(C)C(=O)CC(=O)C(F)(F)C(F)(F)C(F)(F)F | inactive | – |
| O=C(O)C(F)(F)C(F)(F)OC(F)(F)F | inactive | – |
| OCC(F)(F)C(F)(F)C(F)(F)C(F)(F)C(F)(F)C(F)F | inactive | – |

| SMILES | outcome | AC50 |
| --- | --- | --- |
| FC(F)(F)C(F)(F)C(F)(F)C(F)(F)C(F)(F)C(F)(F)C(F)(F)C(F)(F)F | inactive | – |
| O=C(O)C(F)(F)C(F)(F)C(F)(F)F | inactive | – |
| FC(F)(F)C(F)(F)C(F)(F)C(F)(F)C(F)(F)C(F)(F)CCS | inactive | – |
| CCc1ccc(C(c2ccc(CC)cc2)C(Cl)Cl)cc1 | – | 14.1 µM (active) |
| FC(F)(F)C(F)(F)C(F)(F)N(C(F)(F)C(F)(F)C(F)(F)F)C(F)(F)C(F)(F)C(F)(F)F | inactive | – |
| NC(=O)C(F)(F)C(F)(F)C(F)(F)C(F)(F)F | inactive | – |
| FC(F)(F)C(F)(F)C(F)(F)C(F)(F)C(F)(F)C(F)(F)C(F)(F)C(F)(F)CCS | inactive | 6.22 µM (active) |
| OCCCC(F)(F)C(F)(F)C(F)(F)C(F)(F)C(F)(F)C(F)(F)C(F)(F)F | – | 51.2 µM (active) and 50.4 µM (active) |
| O=S(=O)(O)C(F)(F)C(F)(F)C(F)(F)C(F)(F)C(F)(F)C(F)(F)C(F)(F)F | inactive | – |
| FC(F)(F)C(F)(F)C(F)(F)C(F)(F)C(F)(F)CCI | inactive | – |
| FC(F)(F)C(F)(F)CNCC(F)(F)C(F)(F)F | inactive | – |
| Oc1ccc(Nc2ccccc2)cc1 | inactive | – |
| FC(F)(Br)C(F)(F)C(F)(F)C(F)(F)C(F)(F)C(F)(F)Br | inactive | – |
| CCCCCCCCC(F)(F)C(F)(F)C(F)(F)C(F)(F)C(F)(F)C(F)(F)F | inactive | – |
| O=P(O)(O)OCCC(F)(F)C(F)(F)C(F)(F)C(F)(F)C(F)(F)C(F)(F)F | inactive | – |
| CCCCCCCOC(=O)c1ccccc1C(=O)OCCCCCCC | inactive | – |
| C=CC(F)(F)C(F)(F)C(F)(F)C(F)(F)C(F)(F)C(F)(F)C(F)(F)C(F)(F)C=C | inactive | – |
| FC(F)(F)C(F)(F)C(F)(F)C(F)(F)C(F)(F)C(F)(F)C(F)(F)Br | inactive | – |
| OCC(F)(F)C(F)(F)C(F)(F)C(F)(F)C(F)(F)C(F)(F)F | inactive | – |

— PubChem BioAssay (EPA / NIEHS)
